The record followed here is PubChem BioAssay AID485344 (National Center for Advancing Translational Sciences (NCATS), 2010).

What is called inhibition is the relative decrease from the control value, in per cent.

Where “and” joins values, the source holds several entries; their conditions need not be identical. Identical values can stand only once. About 6,900 (2%) of roughly 340,000 compounds were called active. No stated cut-off is given here; in the data, active means inhibition above about 30%; inactive means below that, where a call was filed. Only a selection was taken, and actives are over-represented in it overall.

Sequence of D(2) dopamine receptor (Homo sapiens) (P14416 whole entry, looked up): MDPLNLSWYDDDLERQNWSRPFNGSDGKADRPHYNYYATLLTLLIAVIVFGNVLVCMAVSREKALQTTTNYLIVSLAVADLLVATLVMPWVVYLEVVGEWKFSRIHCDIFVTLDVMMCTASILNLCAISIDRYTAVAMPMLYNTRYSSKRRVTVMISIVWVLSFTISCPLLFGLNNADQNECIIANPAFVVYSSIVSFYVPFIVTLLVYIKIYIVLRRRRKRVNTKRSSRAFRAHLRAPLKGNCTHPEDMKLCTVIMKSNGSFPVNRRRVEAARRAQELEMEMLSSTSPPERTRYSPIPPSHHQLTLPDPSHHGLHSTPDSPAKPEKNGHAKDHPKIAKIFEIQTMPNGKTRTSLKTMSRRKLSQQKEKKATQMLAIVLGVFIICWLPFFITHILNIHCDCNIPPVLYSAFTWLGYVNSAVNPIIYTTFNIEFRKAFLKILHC

This assay has as its target D(2) dopamine receptor (Homo sapiens) (UniProt P14416). Description: HTS Assay for Allosteric Antagonists of the Human D2 Dopamine Receptor: Primary Screen for Antagonists. Further: 0% is about no effect. The following applies: HEK293 TREx D2 cells, calcium flux, dopamine EC80; at 10 µM; hits give high values. In short, it runs like this: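 Inhibition of EC80 dopamine-driven calcium flux, recorded kinetically, defines activity here; cells are a tetracycline-induced HEK293 T-REx line expressing force-coupled D2.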
In general terms: Calcium flux is commonly read through the fluorescence of an indicator in the cells.
In the case of `O=C(c1ccc(Br)o1)N1CCN(CCOc2ccccc2)CC1`, the inhibition was 86.3% (active).

In the case of `COC(=O)CCC(=O)N1CCCC(CO)(Cc2ccccc2)C1` (stereo not given), the inhibition is 3.17% (inactive).

Consider `O=C(Nc1ncc([N+](=O)[O-])s1)C1COc2ccccc2O1` (stereo not given), for which the inhibition is 5.74% (inactive).

On to `CCCN(C(=O)c1nc2nccc(C)n2n1)c1c(N)n(Cc2ccccc2)c(=O)[nH]c1=O`, for which the inhibition was 13.1% (inactive).

`COC(=O)CCNc1ccc2c(c1)OCCO2`: the inhibition was 0.987% (inactive).

Take `CC(=O)c1cccc(CN2CCC(CO)(Cc3ccccc3)CC2)c1`: the inhibition was 3.1% (inactive).

For the molecule `O=C(CNC(=O)C(c1ccccc1)c1ccccc1)N/N=C\c1ccc2c(c1)OCO2`, the inhibition was 34.6% (active).

As for `CC(OC(=O)Cc1ccc(F)cc1)C(=O)N1CCc2ccccc21` (stereo not given), the inhibition was -8.93% (inactive).

Regarding `Cc1ccc(NC(=O)NC(=O)c2ccccc2)cc1F`, the inhibition is -2% (inactive).

In the case of `COC(=O)C1CCN(C(=O)c2cc(=O)[nH]c3ccccc23)CC1`, the inhibition is 17.7% (inactive).

`CC(NC(=O)c1cc(-c2ccccc2)on1)c1ccccc1` (stereo not given): the inhibition is 11.6% (inactive).

Turning to `CCCCN(CC(=O)Nc1cccc(S(=O)(=O)N2CCCC2)c1)Cc1nc2ccccc2c(=O)[nH]1`, the inhibition was -6.94% (inactive).

Regarding `O=C(COC(=O)c1ccccc1Cl)NC1CCCCCCC1`, the inhibition is 40.2% (active).

As for `C#CCOCCOCCOCCNc1nc(N2CCN(C(=O)Cn3cc(CCCCN)nn3)CC2)nc(N2CCN(C(=O)[C@H](CCCCN)n3cc(CCC(=O)O)nn3)CC2)n1`, the inhibition is -10.9% (inactive).

For the molecule `CCC(C(=O)OCCN(CC)CC)c1ccccc1` (stereo not given), the inhibition was 6.37% (inactive).

`O=S(=O)(NCCc1ccccn1)c1cc(Cl)cc(Cl)c1O`: the inhibition is 0.268% (inactive).

In the case of `Cc1cccc(NC(=O)CCN2CC(C)CC(C)C2)c1` (stereo not given), the inhibition was 4.5% (inactive).

For the molecule `COc1cc(CN2CCCN(C)CC2)c([N+](=O)[O-])cc1OC`, the inhibition is 24.2% (inactive).

Consider `CCCCn1c(N)c(N(CCC(C)C)C(=O)COC(=O)c2cccnc2OCC)c(=O)[nH]c1=O`, for which the inhibition was -12.2% (inactive).

`Cc1ccc(CSc2ccc(S(=O)(=O)N3CCCCC3)cn2)cc1`: the inhibition was -10.3% (inactive).

For `CCOC(=O)c1sc2nc(SC)nc(-c3ccccc3)c2c1N`, the inhibition is 30.8% (active).

On to `Cc1ccc(Nc2nnc(SC(C)C(=O)NC3CC3)s2)cc1` (stereo not given), for which the inhibition is -31.5% (inactive).

As for `Cc1ccc(N2C(=O)C3C4C=CC(CC4)C3C2=O)cc1Cl` (stereo not given), the inhibition is -11.1% (inactive).

In the case of `CCCCN(C(=O)C1CCC1)c1c(N)n(Cc2ccccc2)c(=O)[nH]c1=O`, the inhibition was -6.33% (inactive).

On to `COc1cc(/C=C/C(=O)N2CCc3ccccc3C2)cc(OC)c1OC`, for which the inhibition is -15.7% (inactive).

Consider `O=C(CSc1nc2ccccc2[nH]1)N/N=C/C=C\c1ccccc1[N+](=O)[O-]`, for which the inhibition was -1.1% (inactive).

With `O=C(NC1CCN(Cc2ccccc2)CC1)c1cc(Br)c(Br)[nH]1`, the inhibition is 78.3% (active).

Take `COc1ccc2cc1Oc1ccc(cc1)C[C@H]1c3cc(c(OC)cc3CCN1C)Oc1c(O)c(OC)cc3c1[C@H](C2)N(C)CC3`: the inhibition is -8.18% (inactive).

`COc1cccc(OCc2cc(C(=O)N3CCN(C(=O)c4ccco4)CC3)no2)c1`: the inhibition is -3.13% (inactive).

Regarding `Cc1cc(F)ccc1S(=O)(=O)Nc1ccc(C(=O)N(C)Cc2ccco2)cc1`, the inhibition is 2.47% (inactive).

As to `O=C(CN1C(=O)COc2ccccc21)NCCN1CCc2ccccc2C1`, the inhibition was 9.13% (inactive).

`Cc1ccc(CC(=O)N(C)CC(=O)N(CC(C)C)c2c(N)n(CC(C)C)c(=O)[nH]c2=O)cc1C`: the inhibition is 15% (inactive).

On to `COc1ccccc1OCCNCC(O)COc1cccc2[nH]c3ccccc3c12` (stereo not given), for which the inhibition is 59.1% (active) and 51.5% (active).

Take `Cc1cccc(-n2c(Cc3cc(=O)[nH]c(=O)[nH]3)nnc2SC(C)C)c1`: the inhibition was -16% (inactive).

Take `N#Cc1ccc(C(c2nnnn2CCc2ccccc2)N2CCCCCC2)cc1` (stereo not given): the inhibition is -12.6% (inactive).

For the molecule `CCN(C(=O)CN1C(=O)/C(=C/c2ccc(F)cc2)SC1=S)C1CCS(=O)(=O)C1` (stereo not given), the inhibition was -6.17% (inactive).

In the case of `N#CC1(NC(=O)COC(=O)Cc2n[nH]c(=O)c3ccccc23)CCCCC1`, the inhibition was -5.98% (inactive).

`CC(=O)c1ccc(OCCCC(=O)Nc2ccc(C)c(S(=O)(=O)N3CCOCC3)c2)cc1`: the inhibition was 6.79% (inactive).

For `O=C(CSc1ccccc1)Nc1cc(Cl)ccc1Oc1ccccc1`, the inhibition was 41.8% (active).

Take `CC(C)(C)C(=O)COC(=O)c1cc(S(=O)(=O)N2CCCCC2)ccc1N1CCOCC1`: the inhibition was 1.2% (inactive).

For `CCNS(=O)(=O)c1ccc(NC(=O)Nc2cccc(C(F)(F)F)c2)cc1`, the inhibition was 38.4% (active).

On to `O=C(CN1CCN(C/C=C/c2ccccc2)CC1)Nc1ccc(F)cc1F`, for which the inhibition is 6.36% (inactive).

Turning to `CN(CC(=O)NC1CCN(Cc2ccccc2)CC1)S(=O)(=O)c1ccc(Cl)s1`, the inhibition was 68.5% (active).

On to `CN(C)S(=O)(=O)c1cccc(NC(=O)COc2ccc3ccccc3c2)c1`, for which the inhibition is 7.96% (inactive).

`CCN(CC)c1ccc(NC(=O)CN2C(=O)NC3(CCc4ccccc43)C2=O)cc1` (stereo not given): the inhibition is 2.26% (inactive).

Regarding `COc1cc(C)c(C)cc1S(=O)(=O)N1CCCc2ccccc21`, the inhibition was -2.59% (inactive).

As to `COc1ccccc1C(=O)NC(CCSC)C(=O)N1CCN(C/C=C/c2ccccc2)CC1` (stereo not given), the inhibition was 3.22% (inactive).

For `CCC1(CC)NC(=O)N(CC(=O)OCC(=O)c2cc(C)c(C)cc2C)C1=O`, the inhibition is -22.9% (inactive).

For the molecule `c1ccc(CC2CCN(c3nc4ccccc4n4cnnc34)CC2)cc1`, the inhibition is 37.6% (active).

With `CCOCc1c(C(=O)N2CCN(Cc3ccc(Br)s3)CC2)oc2ccccc12`, the inhibition was 32.1% (active).

Turning to `CCCN(CC(=O)Nc1ccccc1C)C(=O)c1ccc2[nH]c3c(c2c1)CC(C)CC3` (stereo not given), the inhibition was -19.6% (inactive).

With `Cc1ccc(C)c(NS(=O)(=O)c2ccc(OCC(=O)NCc3cccnc3)cc2)c1`, the inhibition is 42.3% (active).

On to `CCc1ccc(S(=O)(=O)Nc2cc3c(cc2N2CCCCC2)n(C)c(=O)c(=O)n3C)cc1`, for which the inhibition is 4.98% (inactive).

For the molecule `CC(=O)NC1CC2CCCC(C1)N2CC(=O)Nc1ccccc1` (stereo not given), the inhibition is 14.7% (inactive).

As to `CCOc1cc(/C=C/C(=O)OCC(=O)NCCN2C(=O)CSC2=O)ccc1OCC(C)C`, the inhibition is 2.85% (inactive).

Turning to `COCCn1c(C)cc(C(=O)CSc2ncnc3sc4c(c23)CCC4)c1C`, the inhibition is 9.53% (inactive).

Turning to `O=C(CN1CCN(S(=O)(=O)c2cccc(Cl)c2)CC1)N1CCCCC1`, the inhibition was 14% (inactive).

Consider `CCOC(=O)C1(CC2CCCCO2)CCN(Cc2nc(-c3cccs3)oc2C)CC1` (stereo not given), for which the inhibition is 69.3% (active).

Turning to `Clc1cccc(Cl)c1OCCOCCNCc1ccccc1`, the inhibition is 53% (active).

For `CCOc1ccc(C(=O)NCC(=O)N2CCN(c3ccc(C(F)(F)F)cn3)CC2)cc1`, the inhibition is -6.45% (inactive).
